The list shows a part of the results. Unmarked numbers belong to inactive results. Calls of active or inactive are those of the source. Rule as the data show it: active = inhibition above about 4.9%; inactive = the rest.

This test relates to metallo-beta-lactamase IMP-1 (Pseudomonas aeruginosa). Description: inhibition of IMP-1 substrate hydrolysis – biochemical, epi-absorbance, hits shared with VIM-2 screen, confirmation (AID 2189).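 Also: 0% = enzyme with vehicle and 100% = vehicle without enzyme.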 Particulars: purified IMP-1 enzyme, at 5.6 µM, active compounds read high.
As usually defined, the inhibition is the change of the read-out against control, counted positive when it falls. `COc1cc(/C=C2/SC(=S)N(Cc3ccccc3)C2=O)cc(OC)c1O`: the inhibition is 9.27% (active).
Then `Cc1cc2nc3c(=O)n(Cc4ccccc4)c(=O)[nH]c3nc2cc1N`, with 13.2% (active); and `Nc1c(C(=O)c2cccs2)sc2nsc(SCCN3CCCCC3)c12`, with 18.4% (active); and `C/C(=N\Nc1ccc(S(N)(=O)=O)cc1[N+](=O)[O-])c1cccs1`, with 10.6% (active).
Then `Oc1ccc2ccc3cccc[n+]3c2c1`, with 23.2% (active).
Take `CN1C(=O)c2cccc3c(N)ccc(c23)C1=O`: the inhibition is 36.2% (active).
For `Cc1nn(C)cc1N1C(=O)c2cccc3c(N)ccc(c23)C1=O` the value was 29.8% (active); for `CCC(=C/c1sc2ccc3ccccc3c2[n+]1C)/C=C1\Sc2ccc3ccccc3c2N1C`, 27.6% (active); for `NS(=O)(=O)c1ccc(NC(=O)COC(=O)c2c3c(nc4ccccc24)/C(=C\c2ccc4c(c2)OCO4)CCC3)cc1`, -2.39%.
Regarding `c1ccc(-c2nccc(-c3ccc(-n4cnc5ccccc54)cc3)n2)nc1`, the inhibition is 0.59%.
For the compound `NC(=O)c1ccc(NC(=O)COC(=O)c2c3c(nc4ccccc24)/C(=C\c2ccc4c(c2)OCO4)CCC3)cc1`, the inhibition is -2.29%.

Values taken from PubChem BioAssay AID2189 (The Scripps Research Institute Molecular Screening Center, 2009).
